Measured values from PubChem BioAssay AID1159580 (chemical genetic matrix, 2015).
The whole screen tested about 5,500 compounds, of which about 2,000 (36%) were called active. Inconclusive results (about 18%) are left out. Cut-off read from the data, not from the text of the source: active = normalized growth mostly below about 0.91 (no sharp cut-off); inconclusive = no clear call, values can overlap the other calls; inactive = mostly above about 0.92. The list shows a part of the results.

Test: chemical genetic growth profiling, strain panel (AID 1159580);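 note: tested at 20 µM; growth read once vehicle control cultures reached saturation at 30 °C; 1 = growth at the plate median or of vehicle wells; lower values mean less growth of the strain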
Conditions: growth OD
[1] = S. cerevisiae deletion strains, locus YDL101C, strain DUN1, stronger effect = lower value
[2] = S. cerevisiae deletion strains, locus YHR030C, strain SLT2, stronger effect = lower value

Measured: normalized growth

O=C1NC(c2ccccc2Cl)Nc2ccccc21 (stereo not drawn)
inactive: S. cerevisiae deletion strains, locus YAL013W, strain DEP1, stronger effect = lower value 0.997 | S. cerevisiae deletion strains, locus YBR229C, strain ROT2, stronger effect = lower value 1 | S. cerevisiae deletion strains, locus YCL061C, strain MRC1, stronger effect = lower value 0.992 | [1] 1.01 | S. cerevisiae deletion strains, locus YDL134C, strain PPH21, stronger effect = lower value 1.01 | S. cerevisiae deletion strains, locus YDR150W, strain NUM1, stronger effect = lower value 0.998 | S. cerevisiae deletion strains, locus YEL061C, strain CIN8, stronger effect = lower value 0.981 | S. cerevisiae deletion strains, locus YGR078C, strain PAC10, stronger effect = lower value 0.997 | [2] 1.04 | S. cerevisiae deletion strains, locus YHR087W, strain rtc3, stronger effect = lower value 0.998 | S. cerevisiae deletion strains, locus YJL187C, strain SWE1, stronger effect = lower value 0.993 | S. cerevisiae deletion strains, locus YJR043C, strain POL32, stronger effect = lower value 1.02 | S. cerevisiae deletion strains, locus YJR075W, strain HOC1, stronger effect = lower value 0.97 | S. cerevisiae deletion strains, locus YLR039C, strain RIC1, stronger effect = lower value 0.973 | S. cerevisiae deletion strains, locus YLR058C, strain SHM2 (second series), stronger effect = lower value 1 | S. cerevisiae deletion strains, locus YLR085C, strain ARP6, stronger effect = lower value 0.951 | S. cerevisiae deletion strains, locus YLR262C, strain YPT6, stronger effect = lower value 0.977 | S. cerevisiae deletion strains, locus YML094W, strain GIM5, stronger effect = lower value 0.989 | S. cerevisiae deletion strains, locus YMR219W, strain ESC1, stronger effect = lower value 1 | S. cerevisiae deletion strains, locus YMR263W, strain SAP30, stronger effect = lower value 1.01 | S. cerevisiae deletion strains, locus YNL153C, strain GIM3, stronger effect = lower value 1 | S. cerevisiae deletion strains, locus YNL298W, strain CLA4 (second series), stronger effect = lower value 0.997 | S. cerevisiae deletion strains, locus YNL322C, strain KRE1, stronger effect = lower value 0.99 | S. cerevisiae deletion strains, locus YNR030W, strain Alg12, stronger effect = lower value 0.984 | S. cerevisiae deletion strains, locus YPL055C, strain LGE1, stronger effect = lower value 1.03 | S. cerevisiae deletion strains, locus YPL241C, strain CIN2, stronger effect = lower value 0.981 | S. cerevisiae deletion strains, locus YPR135W, strain CTF4, stronger effect = lower value 1.05 | S. cerevisiae strains, strain wild type, stronger effect = lower value 1.01

O=C1Nc2ccccc2/C1=N/N=C\c1cc(Br)cc(Br)c1O
active: S. cerevisiae deletion strains, locus YDL214C, strain PRR2, stronger effect = lower value 0.231 | S. cerevisiae deletion strains, locus YDR477W, strain SNF1, stronger effect = lower value 0.246 | S. cerevisiae deletion strains, locus YER123W, strain YCK3, stronger effect = lower value 0.233 | S. cerevisiae deletion strains, locus YER133W, strain GLC7, stronger effect = lower value 0.249 | S. cerevisiae deletion strains, locus YFR019W, strain FAB1, stronger effect = lower value 0.396 | S. cerevisiae deletion strains, locus YGR040W, strain KSS1, stronger effect = lower value 0.278 | S. cerevisiae deletion strains, locus YGR052W, strain FMP48, stronger effect = lower value 0.132 | S. cerevisiae deletion strains, locus YGR092W, strain DBF2, stronger effect = lower value 0.121 | [2] 0.128 | S. cerevisiae deletion strains, locus YHR079C, strain IRE1, stronger effect = lower value 0.132 | S. cerevisiae deletion strains, locus YHR082C, strain KSP1, stronger effect = lower value 0.124 | S. cerevisiae deletion strains, locus YHR205W, strain SCH9, stronger effect = lower value 0.0116 | S. cerevisiae deletion strains, locus YJL095W, strain BCK1, stronger effect = lower value 0.112 | S. cerevisiae deletion strains, locus YJL157C, strain FAR1, stronger effect = lower value 0.147 | S. cerevisiae deletion strains, locus YJR066W, strain TOR1 (second series), stronger effect = lower value 0.393 | S. cerevisiae deletion strains, locus YJR066W, strain TOR1, stronger effect = lower value 0.114 | S. cerevisiae deletion strains, locus YKL048C, strain ELM1, stronger effect = lower value 0.303 | S. cerevisiae deletion strains, locus YKL067W, strain YNK1, stronger effect = lower value 0.194 | S. cerevisiae deletion strains, locus YKL101W, strain HSL1, stronger effect = lower value 0.225 | S. cerevisiae deletion strains, locus YKL203C, strain TOR2, stronger effect = lower value 0.209 | S. cerevisiae deletion strains, locus YLR113W, strain HOG1, stronger effect = lower value 0.331 | S. cerevisiae deletion strains, locus YLR133W, strain CKI1, stronger effect = lower value 0.134 | S. cerevisiae deletion strains, locus YLR403W, strain SFP1, stronger effect = lower value 0.0728 | S. cerevisiae deletion strains, locus YML070W, strain DAK1, stronger effect = lower value 0.259 | S. cerevisiae deletion strains, locus YMR205C, strain PFK2 (second series), stronger effect = lower value 0.204 | S. cerevisiae deletion strains, locus YNL006W, strain LST8, stronger effect = lower value 0.764 | S. cerevisiae deletion strains, locus YNL020C, strain ARK1, stronger effect = lower value 0.114 | S. cerevisiae deletion strains, locus YNL183C, strain NPR1, stronger effect = lower value 0.128 | S. cerevisiae deletion strains, locus YNL307C, strain MCK1 (second series), stronger effect = lower value 0.128 | S. cerevisiae deletion strains, locus YOL136C, strain PFK27, stronger effect = lower value 0.198 | S. cerevisiae deletion strains, locus YOR061W, strain CKA2, stronger effect = lower value 0.105 | S. cerevisiae deletion strains, locus YOR119C, strain RIO1, stronger effect = lower value 0.184 | S. cerevisiae deletion strains, locus YOR231W, strain MKK1, stronger effect = lower value 0.139 | S. cerevisiae deletion strains, locus YPL031C, strain PHO85, stronger effect = lower value 0.203 | S. cerevisiae deletion strains, locus YPL153C, strain RAD53, stronger effect = lower value 0.196 | S. cerevisiae deletion strains, locus YPL204W, strain HRR25, stronger effect = lower value 0.199 | S. cerevisiae deletion strains, locus YPL256C, strain CLN2, stronger effect = lower value 0.313 | S. cerevisiae deletion strains, strain NNK1, stronger effect = lower value 0.34
inactive: S. cerevisiae deletion strains, locus YAR019C, strain CDC15, stronger effect = lower value 0.947 | S. cerevisiae deletion strains, locus YBL105C, strain PKC1, stronger effect = lower value 0.959 | S. cerevisiae deletion strains, locus YBR135W, strain CKS1, stronger effect = lower value 0.964 | S. cerevisiae deletion strains, locus YBR136W, strain MEC1, stronger effect = lower value 0.955 | S. cerevisiae deletion strains, locus YBR160W, strain CDC28, stronger effect = lower value 0.959 | S. cerevisiae deletion strains, locus YDL017W, strain CDC7, stronger effect = lower value 0.957 | S. cerevisiae deletion strains, locus YDL028C, strain MPS1, stronger effect = lower value 0.95 | [1] 0.946 | S. cerevisiae deletion strains, locus YDL108W, strain KIN28, stronger effect = lower value 0.957 | S. cerevisiae deletion strains, locus YDL132W, strain cdc53, stronger effect = lower value 0.944 | S. cerevisiae deletion strains, locus YDR052C, strain DBF4, stronger effect = lower value 0.944 | S. cerevisiae deletion strains, locus YDR054C, strain cdc34, stronger effect = lower value 0.916 | S. cerevisiae deletion strains, locus YDR226W, strain ADK1, stronger effect = lower value 0.951 | S. cerevisiae deletion strains, locus YFL009W, strain cdc4, stronger effect = lower value 0.945 | S. cerevisiae deletion strains, locus YFL029C, strain CAK1, stronger effect = lower value 0.949 | S. cerevisiae deletion strains, locus YFR003C, strain YPI1, stronger effect = lower value 0.947 | S. cerevisiae deletion strains, locus YFR028C, strain CDC14, stronger effect = lower value 0.964 | S. cerevisiae deletion strains, locus YIL147C, strain SLN1, stronger effect = lower value 0.948 | S. cerevisiae deletion strains, locus YJR016C, strain ILV3, stronger effect = lower value 0.969 | S. cerevisiae deletion strains, locus YKL193C, strain SDS22, stronger effect = lower value 0.937 | S. cerevisiae deletion strains, locus YMR001C, strain CDC5, stronger effect = lower value 0.945 | S. cerevisiae deletion strains, locus YMR277W, strain FCP1, stronger effect = lower value 0.959 | S. cerevisiae deletion strains, locus YNL161W, strain CBK1, stronger effect = lower value 0.943 | S. cerevisiae deletion strains, locus YNL207W, strain RIO2, stronger effect = lower value 0.957 | S. cerevisiae deletion strains, locus YNL222W, strain SSU72, stronger effect = lower value 0.96 | S. cerevisiae deletion strains, locus YOL078W, strain AVO1, stronger effect = lower value 0.937 | S. cerevisiae deletion strains, locus YOR329C, strain SCD5, stronger effect = lower value 0.937 | S. cerevisiae deletion strains, locus YPL209C, strain IPL1, stronger effect = lower value 0.967 | S. cerevisiae deletion strains, locus YPR025C, strain CCL1, stronger effect = lower value 0.959 | S. cerevisiae deletion strains, locus YPR106W, strain ISR1, stronger effect = lower value 0.943 | S. cerevisiae deletion strains, locus YPR111W, strain DBF20, stronger effect = lower value 0.933 | S. cerevisiae deletion strains, strain TSCII, stronger effect = lower value 0.951
